Measured values as given in PubChem BioAssay (EPA / NIEHS).
Results filed as inconclusive are left out. Calls of active or inactive are those of the source. Rule for the calls, unless noted: active = hit-call score of the fitted dose curve at least 0.9, where 1 is the maximum; inconclusive = response in the unintended direction; inactive = score below 0.9.

Columns and labels:
[1] = target: human Peroxisome Proliferator-activated Receptor delta (PPARd), PPARD (gene 5467) (UniProt Q03181); assay: ATG_PPARd_TRANS: Attagene TRANS-FACTORIAL HepG2 Assay for human Peroxisome Proliferator-activated Receptor delta (PPARd) (AID 2283002)
Summary of the method: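 Transient HepG2 transfection (multiple GAL4-UAS RTUs, chimeric receptor-Gal4); 24 h dosing; total RNA → oligo(dT) RT → PCR → 6-FAM primer extension → HpaI cut → CE. Positive direction vs DMSO.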

[2] = target: Peroxisome proliferator-activated receptor gamma (Homo sapiens) (UniProt P37231); assay: ATG_PPARg_TRANS: Attagene TRANS-FACTORIAL HepG2 Assay for human Peroxisome Proliferator-activated Receptor-gamma (PPARg) (AID 2283007)
Summary of the method: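 After 24 h of chemical exposure, transfected HepG2 cells carrying PPARγ-Gal4 chimera reporter constructs are lysed for RNA. Reporter transcripts are measured by RT-PCR and capillary electrophoresis with fluorescent labelling, and gain of signal is fitted versus DMSO.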

[3] = target: human RAR-related Orphan Receptor gamma (RORg), RORC (gene 6097) (UniProt P51449); assay: ATG_RORg_TRANS: Attagene TRANS-FACTORIAL HepG2 Assay for human RAR-related Orphan Receptor gamma (RORg) (AID 2283011)
Summary of the method: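 First, HepG2 liver cells were transfected with GAL4-UAS-driven reporter constructs and the RORg-Gal4 fusion. Next, they were treated with chemical for 24 h. Finally, reporter mRNA was quantified by RT-PCR and capillary electrophoresis, with upward activity fitted against DMSO.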

[4] = target: Retinoic acid receptor RXR-alpha (Homo sapiens) (UniProt P19793); assay: ATG_RXRa_TRANS: Attagene TRANS-FACTORIAL HepG2 Assay for human Retinoid X Receptor alpha (RXRa) (AID 2283012)
Summary of the method: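 HepG2 cells transiently transfected with GAL4-UAS reporter units and chimeric RXRa-Gal4 protein, treated 24 h. Reporter mRNA measured by RT-PCR, fluorescent labelling, HpaI digestion and capillary electrophoresis. Induction fitted against DMSO.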

[5] = target: human Thyroid Receptor alpha (THRa1), THRA (gene 7067) (UniProt P10827); assay: ATG_THRa1_TRANS: Attagene TRANS-FACTORIAL HepG2 Assay for human Thyroid Receptor alpha (THRa1) (AID 2283014)
Summary of the method: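 Reporter transcript induction, read by capillary electrophoresis of 6-FAM-labelled RT-PCR products, reflects activity of a transfected THRa1-Gal4 fusion in HepG2 liver cells. Cells were dosed for 24 h; activity was fitted in the positive direction against DMSO.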

[6] = target: human Vitamin D Receptor (VDR), VDR (gene 7421) (UniProt P11473); assay: ATG_VDR_TRANS: Attagene TRANS-FACTORIAL HepG2 Assay for human Vitamin D Receptor (VDR) (AID 2283022)
Summary of the method: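 Steps: transfect HepG2 with GAL4-UAS-driven reporter constructs; dose compounds 24 h; isolate RNA, reverse-transcribe, PCR-amplify with 6-FAM-labelled primer extension and HpaI digestion; quantify fragments by capillary electrophoresis relative to DMSO.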

[7] = read-out: Intercellular Adhesion Molecule 1 (ICAM1), ICAM1 (gene 3383); assay: BSK_3C_ICAM1: BioMAP Diversity Plus: 3C Assay for Intercellular Adhesion Molecule 1 (ICAM1) Biomarker Activity (AID 2283003; active = hit-call score of the fitted dose curve at least 0.9, where 1 is the maximum; inactive = score below 0.9); details: primary human endothelial cells (HUVEC); actives raise or lower the signal
Summary of the method: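 HUVEC primary cells stimulated under 3C conditions; ICAM1 measured by ELISA 24 h after compound dosing. Curves fitted bidirectionally against the DMSO baseline. Overt cytotoxicity checked by SRB staining of parallel cultures.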

[8] = BSK_3C_Proliferation: Cell Proliferation Assessment in the BioMAP Diversity Plus: 3C Assay (AID 2283006; active = hit-call score of the fitted dose curve at least 0.9, where 1 is the maximum; inactive = score below 0.9;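 for AC50: potency may reflect either rise or fall in cell number versus DMSO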); details: primary human endothelial cells (HUVEC)
Summary of the method: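 Subconfluent HUVEC (3C system) cultured with chemical; relative cell number read at 48 h by sulforhodamine B total-protein staining (0.1% SRB after 10% TCA fixation, 560 nm). Bidirectional fit relative to DMSO.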

[9] = target: Nuclear receptor subfamily 1 group I member 2 (Homo sapiens) (UniProt O75469); assay: ATG_PXR_TRANS: Attagene TRANS-FACTORIAL HepG2 Assay for human Pregnane X Receptor (PXR) (AID 2283008)
Summary of the method: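 Measures mRNA induction of a GAL4-UAS-driven reporter in human HepG2 cells transiently expressing PXR fused to Gal4, following 24 h treatment. DMSO served as negative control and baseline.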

[10] = target: human RAR-related Orphan Receptor beta (RORb), RORB (gene 6096) (UniProt Q92753); assay: ATG_RORb_TRANS: Attagene TRANS-FACTORIAL HepG2 Assay for human RAR-related Orphan Receptor beta (RORb) (AID 2283010)
Summary of the method: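 HepG2 cells transiently transfected with GAL4-UAS reporter units expressing chimeric NR-Gal4 protein; reporter mRNA measured 24 h after dosing by RT-PCR, 6-FAM labelling and capillary electrophoresis. Gain-of-signal fitted relative to DMSO baseline.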

[11] = target: human Retinoid X Receptor beta (RXRb), RXRB (gene 6257) (UniProt P28702); assay: ATG_RXRb_TRANS: Attagene TRANS-FACTORIAL HepG2 Assay for human Retinoid X Receptor beta (RXRb) (AID 2283013)
Summary of the method: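 HepG2 cells were transiently transfected with multiplexed GAL4-UAS reporters and a chimeric RXRb-Gal4 construct, then exposed for 24 h. Reporter mRNA was quantified by RT-PCR, FAM labeling, HpaI digestion and capillary electrophoresis; gain of signal was scored against DMSO.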

[12] = read-out: E-selectin (Homo sapiens) (UniProt P16581); assay: BSK_3C_Eselectin: BioMAP Diversity Plus: 3C Assay for Eselectin Biomarker Activity (AID 2283015; active = hit-call score of the fitted dose curve at least 0.9, where 1 is the maximum; inactive = score below 0.9); details: primary human endothelial cells (HUVEC); actives raise or lower the signal
Summary of the method: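 ELISA read-out of E-selectin on endothelial monolayers after 24 h chemical treatment. Human umbilical vein primary cells served as the system, with DMSO defining baseline activity for bidirectional fitting.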

[13] = read-out: Interleukin-1 alpha (IL1a), IL1A (gene 3552); assay: BSK_BE3C_IL1a: BioMAP Diversity Plus: BE3C Assay for Interleukin-1 alpha (IL1a) Biomarker Activity (AID 2283016; active = hit-call score of the fitted dose curve at least 0.9, where 1 is the maximum; inactive = score below 0.9); details: primary human bronchial epithelial cells; actives raise or lower the signal
Summary of the method: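 Human primary bronchial epithelial cells, 24 h chemical exposure; IL-1a quantified by ELISA, fitted bidirectionally against DMSO. Cytotoxicity assessed in parallel by SRB total-protein staining at the time of measurement.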

[14] = read-out: Monocyte Chemoattractant Protein-1 (MCP1), CCL2 (gene 6347); assay: BSK_3C_MCP1: BioMAP Diversity Plus: 3C Assay for Monocyte Chemoattractant Protein-1 (MCP1) Biomarker Activity (AID 2283017; active = hit-call score of the fitted dose curve at least 0.9, where 1 is the maximum; inactive = score below 0.9); details: primary human endothelial cells (HUVEC); actives raise or lower the signal
Summary of the method: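 ELISA read-out of MCP-1 from human umbilical vein endothelial cell cultures harvested 24 h post-dosing. Gain or loss of signal was fitted relative to DMSO.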

[15] = read-out: Monocyte Chemoattractant Protein-1 (MCP1), CCL2 (gene 6347); assay: BSK_4H_MCP1: BioMAP Diversity Plus: 4H Assay for Monocyte Chemoattractant Protein-1 (MCP1) Biomarker Activity (AID 2283018; active = hit-call score of the fitted dose curve at least 0.9, where 1 is the maximum; inactive = score below 0.9); details: primary human endothelial cells (HUVEC); actives raise or lower the signal
Summary of the method: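 Human umbilical vein endothelial cells (4H system) exposed to chemicals for 24 h in 96-well format. MCP-1 measured by ELISA; bidirectional fitting against DMSO, with SRB total-protein staining in parallel cultures for cytotoxicity.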

[16] = read-out: Human Leukocyte Antigen - DR isotype (HLADR), HLA-DRA (gene 3122); assay: BSK_3C_HLADR: BioMAP Diversity Plus: 3C Assay for Human Leukocyte Antigen - DR isotype (HLADR) Biomarker Activity (AID 2283019; active = hit-call score of the fitted dose curve at least 0.9, where 1 is the maximum; inactive = score below 0.9); details: primary human endothelial cells (HUVEC); actives raise or lower the signal
Summary of the method: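 ELISA readout of surface HLA-DR on human umbilical vein endothelium, taken 24 h after chemical treatment. Gain- and loss-of-signal were both fitted relative to DMSO.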

[17] = read-out: Interleukin-8 (IL8), CXCL8 (gene 3576); assay: BSK_3C_IL8: BioMAP Diversity Plus: 3C Assay for Interleukin-8 (IL8) Biomarker Activity (AID 2283020; active = hit-call score of the fitted dose curve at least 0.9, where 1 is the maximum; inactive = score below 0.9); details: primary human endothelial cells (HUVEC); actives raise or lower the signal
Summary of the method: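 Primary human umbilical vein endothelial cells were dosed for 24 h. IL-8 was quantified by ELISA and fitted bidirectionally against DMSO. Cytotoxicity was assessed in parallel cultures by SRB staining at 560 nm.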

[18] = read-out: Monokine induced gamma interferon (MIG), CXCL9 (gene 4283); assay: BSK_3C_MIG: BioMAP Diversity Plus: 3C Assay for Monokine induced gamma interferon (MIG) Biomarker Activity (AID 2283021; active = hit-call score of the fitted dose curve at least 0.9, where 1 is the maximum; inactive = score below 0.9); details: primary human endothelial cells (HUVEC); actives raise or lower the signal
Summary of the method: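 HUVEC primary endothelial cultures dosed with chemical; MIG quantified by ELISA at 24 h. Data fitted bidirectionally against DMSO control, with parallel SRB total-protein staining for cytotoxicity.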

[19] = BSK_3C_SRB: Viability Assessment in the BioMAP Diversity Plus: 3C Assay (AID 2283023; active = hit-call score of the fitted dose curve at least 0.9, where 1 is the maximum; inactive = score below 0.9;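 note: fitted both ways against DMSO so a hit may be signal rise or drop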); details: primary human endothelial cells (HUVEC)
Summary of the method: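 Absorbance at 560 nm of sulforhodamine B-stained (0.1%) total protein served as a cytotoxicity readout in human umbilical vein endothelial cells, 24 h after chemical treatment. Signal was fitted bidirectionally relative to DMSO.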

[20] = target: human Retinoic Acid Receptor gamma (RARg), RARG (gene 5916) (UniProt P13631); assay: ATG_RARg_TRANS: Attagene TRANS-FACTORIAL HepG2 Assay for human Retinoic Acid Receptor gamma (RARg) (AID 2283009)
Summary of the method: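 HepG2 transiently transfected with GAL4-UAS reporter units and chimeric NR-Gal4 constructs; 24 h compound exposure. Reporter mRNA quantified by RT-PCR, FAM labeling, HpaI digestion and capillary electrophoresis; gain-of-signal versus DMSO.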

Measured: AC50

Sequence of Nuclear receptor subfamily 1 group I member 2 (Homo sapiens) (O75469 whole entry, looked up, the tested form may be a part): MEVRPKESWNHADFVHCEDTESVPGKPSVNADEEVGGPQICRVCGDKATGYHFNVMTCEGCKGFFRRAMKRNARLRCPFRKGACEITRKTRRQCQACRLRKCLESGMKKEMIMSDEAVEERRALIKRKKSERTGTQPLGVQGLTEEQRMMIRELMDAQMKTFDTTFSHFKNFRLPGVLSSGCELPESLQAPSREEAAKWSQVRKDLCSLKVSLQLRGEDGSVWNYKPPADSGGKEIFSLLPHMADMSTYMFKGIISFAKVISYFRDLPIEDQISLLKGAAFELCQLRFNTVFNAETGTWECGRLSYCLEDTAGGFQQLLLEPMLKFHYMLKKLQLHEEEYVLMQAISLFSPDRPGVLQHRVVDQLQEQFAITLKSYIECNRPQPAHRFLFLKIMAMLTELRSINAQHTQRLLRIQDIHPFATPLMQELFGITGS
Sequence of E-selectin (Homo sapiens) (P16581 whole entry, looked up): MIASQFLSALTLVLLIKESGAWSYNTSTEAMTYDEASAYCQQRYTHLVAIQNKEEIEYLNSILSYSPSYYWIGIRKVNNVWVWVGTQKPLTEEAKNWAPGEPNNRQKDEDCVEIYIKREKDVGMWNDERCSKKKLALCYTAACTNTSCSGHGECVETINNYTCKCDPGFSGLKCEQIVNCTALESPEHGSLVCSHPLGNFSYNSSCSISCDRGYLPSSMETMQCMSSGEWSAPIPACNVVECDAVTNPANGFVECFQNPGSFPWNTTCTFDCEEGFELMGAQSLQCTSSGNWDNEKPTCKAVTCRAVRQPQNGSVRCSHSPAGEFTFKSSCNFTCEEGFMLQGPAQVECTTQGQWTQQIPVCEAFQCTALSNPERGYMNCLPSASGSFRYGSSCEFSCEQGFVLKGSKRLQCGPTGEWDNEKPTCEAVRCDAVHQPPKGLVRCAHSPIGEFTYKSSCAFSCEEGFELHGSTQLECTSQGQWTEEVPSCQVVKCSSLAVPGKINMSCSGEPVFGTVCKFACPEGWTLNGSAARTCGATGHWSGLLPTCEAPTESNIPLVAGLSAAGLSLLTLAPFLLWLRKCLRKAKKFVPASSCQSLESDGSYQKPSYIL
Sequence of human Thyroid Receptor alpha (THRa1), THRA (gene 7067) (P10827 whole entry, looked up, the tested form may be a part): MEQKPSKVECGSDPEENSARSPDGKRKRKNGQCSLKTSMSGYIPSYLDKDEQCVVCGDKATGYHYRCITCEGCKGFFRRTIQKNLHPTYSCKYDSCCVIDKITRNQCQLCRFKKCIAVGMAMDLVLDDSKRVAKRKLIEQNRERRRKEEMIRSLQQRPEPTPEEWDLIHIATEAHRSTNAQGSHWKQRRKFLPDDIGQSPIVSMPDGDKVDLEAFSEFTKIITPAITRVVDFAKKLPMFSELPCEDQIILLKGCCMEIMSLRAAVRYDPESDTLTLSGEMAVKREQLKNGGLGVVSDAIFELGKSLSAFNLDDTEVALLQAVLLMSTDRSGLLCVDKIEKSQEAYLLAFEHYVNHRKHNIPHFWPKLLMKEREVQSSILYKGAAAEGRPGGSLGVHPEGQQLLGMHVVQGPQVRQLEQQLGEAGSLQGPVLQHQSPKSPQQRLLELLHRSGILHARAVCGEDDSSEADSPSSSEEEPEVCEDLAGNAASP
Sequence of Retinoic acid receptor RXR-alpha (Homo sapiens) (P19793 whole entry, looked up, the tested form may be a part): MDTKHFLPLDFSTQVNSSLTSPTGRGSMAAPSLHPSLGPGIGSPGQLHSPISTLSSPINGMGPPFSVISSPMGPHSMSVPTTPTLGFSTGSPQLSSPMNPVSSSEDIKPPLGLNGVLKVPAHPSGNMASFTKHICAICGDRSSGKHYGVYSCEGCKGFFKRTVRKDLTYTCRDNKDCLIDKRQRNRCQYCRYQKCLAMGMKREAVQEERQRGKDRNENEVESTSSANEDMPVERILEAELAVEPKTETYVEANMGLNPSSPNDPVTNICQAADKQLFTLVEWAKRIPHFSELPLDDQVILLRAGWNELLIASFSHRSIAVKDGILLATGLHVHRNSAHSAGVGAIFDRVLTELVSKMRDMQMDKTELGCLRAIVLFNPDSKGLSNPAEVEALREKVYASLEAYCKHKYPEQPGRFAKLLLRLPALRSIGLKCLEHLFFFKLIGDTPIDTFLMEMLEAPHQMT
Sequence of human Retinoic Acid Receptor gamma (RARg), RARG (gene 5916) (P13631 whole entry, looked up, the tested form may be a part): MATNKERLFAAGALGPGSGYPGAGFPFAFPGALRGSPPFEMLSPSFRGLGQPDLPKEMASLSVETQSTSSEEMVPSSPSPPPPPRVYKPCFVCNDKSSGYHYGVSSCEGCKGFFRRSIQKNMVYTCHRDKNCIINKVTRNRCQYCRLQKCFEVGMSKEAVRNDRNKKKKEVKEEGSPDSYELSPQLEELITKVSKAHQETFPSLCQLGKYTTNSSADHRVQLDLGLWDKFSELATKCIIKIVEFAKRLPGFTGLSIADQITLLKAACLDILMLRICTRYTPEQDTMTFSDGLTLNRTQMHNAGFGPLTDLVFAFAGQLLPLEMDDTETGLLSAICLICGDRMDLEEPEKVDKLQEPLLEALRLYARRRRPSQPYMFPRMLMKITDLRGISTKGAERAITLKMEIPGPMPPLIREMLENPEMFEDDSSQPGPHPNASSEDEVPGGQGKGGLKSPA
Sequence of human Peroxisome Proliferator-activated Receptor delta (PPARd), PPARD (gene 5467) (Q03181 whole entry, looked up, the tested form may be a part): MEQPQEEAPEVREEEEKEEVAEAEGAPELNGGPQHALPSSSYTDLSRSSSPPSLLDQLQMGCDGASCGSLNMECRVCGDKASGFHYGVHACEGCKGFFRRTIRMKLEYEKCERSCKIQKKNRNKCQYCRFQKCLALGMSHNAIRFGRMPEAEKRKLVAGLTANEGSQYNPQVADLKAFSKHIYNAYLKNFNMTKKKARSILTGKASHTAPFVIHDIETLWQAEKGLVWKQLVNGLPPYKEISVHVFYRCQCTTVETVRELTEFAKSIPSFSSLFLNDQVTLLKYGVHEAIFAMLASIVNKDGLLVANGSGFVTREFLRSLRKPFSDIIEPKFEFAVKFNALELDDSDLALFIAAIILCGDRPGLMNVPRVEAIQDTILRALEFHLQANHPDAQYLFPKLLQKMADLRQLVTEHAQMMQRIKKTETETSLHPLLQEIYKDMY
Sequence of Peroxisome proliferator-activated receptor gamma (Homo sapiens) (P37231 whole entry, looked up, the tested form may be a part): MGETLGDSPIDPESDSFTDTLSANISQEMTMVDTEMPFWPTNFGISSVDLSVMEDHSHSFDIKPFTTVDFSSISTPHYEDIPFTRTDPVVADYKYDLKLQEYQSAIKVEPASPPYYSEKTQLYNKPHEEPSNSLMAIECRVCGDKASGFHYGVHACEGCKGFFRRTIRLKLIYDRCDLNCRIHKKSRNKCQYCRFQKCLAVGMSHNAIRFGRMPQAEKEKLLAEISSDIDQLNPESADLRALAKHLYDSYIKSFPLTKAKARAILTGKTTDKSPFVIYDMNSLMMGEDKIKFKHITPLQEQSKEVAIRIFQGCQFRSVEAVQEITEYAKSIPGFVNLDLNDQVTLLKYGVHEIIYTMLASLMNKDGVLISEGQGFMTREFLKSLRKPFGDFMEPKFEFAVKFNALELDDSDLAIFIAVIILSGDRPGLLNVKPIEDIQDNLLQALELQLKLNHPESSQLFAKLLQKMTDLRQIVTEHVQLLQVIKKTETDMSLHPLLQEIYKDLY
Sequence of human Vitamin D Receptor (VDR), VDR (gene 7421) (P11473 whole entry, looked up, the tested form may be a part): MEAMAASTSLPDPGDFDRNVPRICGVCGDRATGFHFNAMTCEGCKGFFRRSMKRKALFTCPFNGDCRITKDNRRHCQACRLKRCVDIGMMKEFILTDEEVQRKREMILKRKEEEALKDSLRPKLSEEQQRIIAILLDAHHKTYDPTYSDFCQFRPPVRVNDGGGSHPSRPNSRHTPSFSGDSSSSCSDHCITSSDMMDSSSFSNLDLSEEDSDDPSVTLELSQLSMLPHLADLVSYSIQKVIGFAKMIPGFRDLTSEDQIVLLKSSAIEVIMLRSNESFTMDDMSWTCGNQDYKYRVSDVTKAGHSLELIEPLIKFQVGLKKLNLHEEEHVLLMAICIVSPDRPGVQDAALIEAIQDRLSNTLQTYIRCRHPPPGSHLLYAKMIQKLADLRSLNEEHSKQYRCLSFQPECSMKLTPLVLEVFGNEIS
Sequence of human Retinoid X Receptor beta (RXRb), RXRB (gene 6257) (P28702 whole entry, looked up, the tested form may be a part): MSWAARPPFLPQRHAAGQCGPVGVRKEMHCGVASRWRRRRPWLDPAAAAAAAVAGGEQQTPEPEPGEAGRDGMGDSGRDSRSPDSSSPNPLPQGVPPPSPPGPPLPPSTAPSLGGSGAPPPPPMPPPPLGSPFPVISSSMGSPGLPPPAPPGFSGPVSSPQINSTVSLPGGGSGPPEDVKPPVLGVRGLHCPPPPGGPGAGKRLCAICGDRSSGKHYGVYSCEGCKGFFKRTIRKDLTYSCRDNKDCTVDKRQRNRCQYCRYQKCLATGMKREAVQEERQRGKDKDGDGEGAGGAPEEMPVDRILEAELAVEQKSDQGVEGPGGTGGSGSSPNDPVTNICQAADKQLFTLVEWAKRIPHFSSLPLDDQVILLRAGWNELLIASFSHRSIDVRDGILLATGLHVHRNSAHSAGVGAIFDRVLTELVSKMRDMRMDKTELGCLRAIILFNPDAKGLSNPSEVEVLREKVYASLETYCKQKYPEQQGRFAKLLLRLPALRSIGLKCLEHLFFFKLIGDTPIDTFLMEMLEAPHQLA
Sequence of human RAR-related Orphan Receptor gamma (RORg), RORC (gene 6097) (P51449 whole entry, looked up, the tested form may be a part): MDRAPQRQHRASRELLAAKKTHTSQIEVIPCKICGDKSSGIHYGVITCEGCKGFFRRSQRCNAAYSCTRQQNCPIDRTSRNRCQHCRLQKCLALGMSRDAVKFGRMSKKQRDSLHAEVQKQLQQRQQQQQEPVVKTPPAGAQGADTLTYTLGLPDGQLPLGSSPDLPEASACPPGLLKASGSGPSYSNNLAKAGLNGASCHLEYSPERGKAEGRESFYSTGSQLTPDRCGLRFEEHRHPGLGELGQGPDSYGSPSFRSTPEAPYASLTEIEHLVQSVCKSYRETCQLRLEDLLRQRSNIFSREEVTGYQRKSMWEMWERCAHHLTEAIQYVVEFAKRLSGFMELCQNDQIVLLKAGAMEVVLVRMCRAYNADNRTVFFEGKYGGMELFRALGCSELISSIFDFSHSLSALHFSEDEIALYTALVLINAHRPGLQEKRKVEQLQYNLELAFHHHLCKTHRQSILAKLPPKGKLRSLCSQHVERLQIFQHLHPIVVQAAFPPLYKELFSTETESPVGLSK

CC(O)C#N (centres undefined)
inactive: [1] | [2] | [3] | [4] | [5] | [6]

ClC(Cl)c1ccccc1
not listed: [2] | [6] | [20]
inactive: all other assays above

O=C(O)C(F)(F)OC(F)(F)C(F)(F)OC(F)(F)C(=O)O
not listed: [2] | [3] | [4] | [5] | [10] | [20]
inactive: all other assays above

Clc1ccc(Oc2ccccc2)cc1
active: [11] 100 µM
inactive: [1] | [2] | [9] | [4] | [5] | [6]

CC(=O)c1ccc(-c2ccccc2)cc1
inactive: [1] | [2] | [3] | [4] | [11] | [5] | [6]

Oc1ccc(I)cc1
inactive: [1] | [2] | [4] | [5] | [6]

O=[N+]([O-])c1cc(Cl)ccc1Cl
inactive: [1] | [4] | [11] | [5]
active: [2] 16.1 µM

CCOP(=S)(Oc1ccc([N+](=O)[O-])cc1)c1ccccc1 (centres undefined)
active: [8] 13.5 µM | [11] 2.35 µM
not listed: [3] | [4] | [5] | [9] | [10] | [20]
inactive: all other assays above

O=S(=O)(c1ccc(O)cc1)c1ccc(O)cc1
active: [2] 22.4 µM
inactive: [1] | [4] | [5] | [6]

CCCCc1ccc(O)cc1
active: [2] 57.1 µM | [11] 64.2 µM
inactive: [1] | [9] | [20] | [4]

ClC(Cl)(Cl)c1ccccc1
not listed: [2] | [3] | [5] | [9] | [10] | [11] | [20]
inactive: all other assays above

CCOP(=S)(NC(C)C)Oc1ccccc1C(=O)OC(C)C (centres undefined)
active: [2] 8.99 µM | [11] 13.3 µM | [12] 20 µM
not listed: [3] | [5] | [9] | [10] | [20]
inactive: all other assays above

O=S1(=O)OCC2C(CO1)C1(Cl)C(Cl)=C(Cl)C2(Cl)C1(Cl)Cl (centres undefined)
active: [8] 25.1 µM | [15] 10.1 µM | [16] 24.1 µM | [19] 20 µM
inactive: [1] | [7] | [20] | [4] | [12] | [13] | [14] | [17] | [18]

O=C(CBr)OCc1ccccc1
inactive: [1] | [2] | [4]

CC1(C)CN=C(NN=C(/C=C/c2ccc(C(F)(F)F)cc2)/C=C/c2ccc(C(F)(F)F)cc2)NC1
inactive: [1] | [9] | [4] | [5]

O=NN1CCCC1
inactive: [1] | [2] | [9] | [20] | [3] | [5]

CC(C)(C)OOC(C)(C)C
not listed: [2] | [3] | [6] | [9] | [11] | [20]
inactive: all other assays above
